Test results as given in PubChem BioAssay AID1706 (The Scripps Research Institute Molecular Screening Center, 2009).
The campaign covered roughly 290,000 compounds. About 400 (0.14%) were called active. The sample as a whole holds a higher share of actives than the screen did. Unmarked numbers belong to inactive results. No stated cut-off is given here; in the data, active means inhibition above about 12%; inactive means the rest.

Target: Replicase polyprotein 1ab (Severe acute respiratory syndrome coronavirus) (UniProt P0C6X7)
Assay: SARS-CoV 3CLpro protease inhibitors, primary screen, biochemical, quenched FRET (AID 1706)
Details: recombinant SARS-CoV 3CLpro, quenched FRET peptide cleavage; at 6 µM; stronger effect = higher value

Compound	inhibition
COC(=O)c1cc(NC(=O)Cc2ccccc2[N+](=O)[O-])ccc1Cl	13.9% (active)
Cc1cccc(C(=O)Nc2nnc(S(=O)(=O)N3CCCCCC3)s2)c1	0.72%
COc1ccc(NC(=O)CSc2nncc(=O)n2N)cc1OC	-1.55%
O=C(NCCc1ccc(Cl)cc1)c1cccc(N2CCCC2=O)c1	3.05%
CC(=O)Nc1ccc(NC(=O)C2CCCN2S(=O)(=O)c2cccc(C(F)(F)F)c2)cc1 (stereo not drawn)	-4.86%
CC(=O)N1CCSc2ccc(S(=O)(=O)N3CCC(C)CC3)cc21	0.66%
COc1ccc(CNC(=O)c2cc(=O)c3c(C)cc(C)cc3o2)cc1	6.16%
CCSCc1nc(N)nc(NCCc2ccccc2)n1	1.32%
COc1cccc(-c2noc(C3CCCN(C(=O)c4ccc(F)cc4)C3)n2)c1 (stereo not drawn)	2.89%
COc1cc(NS(=O)(=O)c2ccc(NC(=S)NC(=O)c3ccc(Br)cc3)cc2)ncn1	-2.77%
Cc1cccc(OCC(=O)Nc2ccc(C(=O)O)cc2NC(=O)COc2cccc(C)c2)c1	6.23%
O=Cc1cn(Cc2ccccc2)nc1-c1cccnc1	39.5% (active)
CCOC(=O)C1CCCN(CCSc2ccc(C)cc2)C1 (stereo not drawn)	-2.08%
Cc1ccc(NS(=O)(=O)c2ccc3c(c2)oc(=O)n3C)c(C)c1	8.19%
COc1ccc(C(C(=O)NCC2CCCO2)N(C(=O)Cn2nnc3ccccc32)c2ccc(NC(C)=O)cc2)cc1OC (stereo not drawn)	11.5%
CS(=O)(=O)N(CC(=O)N1CCOCC1)c1cccc(Cl)c1Cl	10.7%
C[C@H](NC(=O)C1CC(=O)N(c2ccc3c(c2)OCCO3)C1)C(=O)N1CCC(C(=O)O)CC1 (stereo partly drawn)	2.21%
COc1ccc(C(=O)NCCSc2ccccc2C)cc1	6.37%
COc1ccc(N2CCN(C(=O)CNC(=O)c3ccc(Br)o3)CC2)cc1	-5.34%
COc1ccc(Cc2nc3ccc(C(=O)N4CCC(N(C)C)C4)cc3o2)cc1 (stereo not drawn)	-1.77%
CCc1ccc(-n2c(SCc3cc(=O)n4cc(Br)ccc4n3)nc3[nH]ncc3c2=O)cc1	0.2%
COc1ccc(NC(=O)C2C3C=CC(C3)C2C(=O)NCc2ccccn2)c(OC)c1 (stereo not drawn)	0.98%
Cc1cccc(NS(=O)(=O)c2ccc(-c3cnc(C4CC4)o3)cc2)c1	11.2%
